In PMC4336329 (PLoS ONE, 2015):
Hit rate of the full screen: of about 310,000 compounds, about 14,000 (4.5%) showed an effect of 50% or more. Effects have a minus sign here. The entries come from a sample that favours strong results as a whole.

target: human ether-à-go-go-related gene (hERG) potassium channel (human, UniProt Q12809); test: primary screen, population patch clamp on CHO cells stably expressing hERG; higher = less effect of the substance
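Also: peak tail current of the secondary pulse compared with the same well before compound.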

Chain of human ether-à-go-go-related gene (hERG) potassium channel (Q12809 whole entry, looked up): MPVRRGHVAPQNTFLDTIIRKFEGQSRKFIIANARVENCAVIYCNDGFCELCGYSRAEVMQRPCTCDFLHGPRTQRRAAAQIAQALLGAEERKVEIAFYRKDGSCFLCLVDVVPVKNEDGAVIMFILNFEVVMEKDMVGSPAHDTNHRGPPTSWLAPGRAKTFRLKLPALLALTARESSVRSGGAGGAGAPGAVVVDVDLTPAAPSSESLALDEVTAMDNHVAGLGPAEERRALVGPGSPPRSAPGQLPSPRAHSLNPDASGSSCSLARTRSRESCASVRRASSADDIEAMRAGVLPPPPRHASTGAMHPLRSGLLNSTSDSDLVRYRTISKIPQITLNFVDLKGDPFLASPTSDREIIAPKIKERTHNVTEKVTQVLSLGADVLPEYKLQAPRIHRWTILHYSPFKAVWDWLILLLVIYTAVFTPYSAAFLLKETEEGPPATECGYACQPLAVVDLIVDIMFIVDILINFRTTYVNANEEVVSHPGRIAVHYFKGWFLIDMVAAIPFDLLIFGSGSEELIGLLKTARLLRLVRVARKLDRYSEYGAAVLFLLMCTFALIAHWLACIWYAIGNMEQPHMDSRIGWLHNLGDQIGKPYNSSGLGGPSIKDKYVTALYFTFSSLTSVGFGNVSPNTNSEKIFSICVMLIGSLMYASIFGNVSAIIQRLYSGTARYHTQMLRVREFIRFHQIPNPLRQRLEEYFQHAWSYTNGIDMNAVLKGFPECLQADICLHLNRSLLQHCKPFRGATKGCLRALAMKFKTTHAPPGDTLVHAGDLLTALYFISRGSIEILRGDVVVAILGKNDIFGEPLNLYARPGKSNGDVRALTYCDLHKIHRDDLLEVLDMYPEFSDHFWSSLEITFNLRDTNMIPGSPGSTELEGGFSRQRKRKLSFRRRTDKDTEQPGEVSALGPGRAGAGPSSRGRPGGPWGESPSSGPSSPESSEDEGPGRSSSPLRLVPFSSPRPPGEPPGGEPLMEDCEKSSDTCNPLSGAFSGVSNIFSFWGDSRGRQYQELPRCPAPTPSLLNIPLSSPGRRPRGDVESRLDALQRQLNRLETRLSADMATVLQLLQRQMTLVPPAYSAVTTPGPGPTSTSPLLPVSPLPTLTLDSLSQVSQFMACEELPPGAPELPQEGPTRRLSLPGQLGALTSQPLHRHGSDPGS

SMILES | hERG current change (%, negative = inhibition) at 10uM
Cc1cc(C)n(-c2nnc(C)n2NS(C)(=O)=O)n1 | 14.6%
Cc1cc(C)n2cc(-c3ccc(Cl)cc3)c(C(=O)O)c2n1 | -50.9%
Cc1cc(C)c2nc(N(CCCN(C)C)C(=O)c3ccc4c(c3)OCCO4)sc2c1.Cl | -51.2%
COc1cccc(NC(=O)c2ccc(-c3ccccc3[N+](=O)[O-])o2)c1 | -46.1%
Cc1ccccc1OCC(=O)N/N=C/c1cccc(Oc2ccc([N+](=O)[O-])cc2[N+](=O)[O-])c1 | 5.59%
COc1ccc(-c2nn(-c3ccccc3C)cc2CNCc2cccnc2)cc1F | -38.3%
Cc1ccc(F)cc1NC(=O)CN1C(=O)NC2(CCCc3ccccc32)C1=O (stereo not drawn) | -1.5%
Cc1cccc2c1-c1sc(C(=O)NCCCN3CCCC(C)C3)cc1CO2 (stereo not drawn) | -77.9%
O=C(CN1C(=O)NC2(CCCCC2)C1=O)N1CCN(S(=O)(=O)c2ccccc2)CC1 | 13.8%
CN(C[C@H](Cc1ccccc1)N(C[C@H](Cc1ccccc1)N(CC1(c2ccccc2)CC1)N=O)N=O)N=O.[Na+] | 12.8%
O=C(Nc1ccccc1C(=O)NCCCN1CCOCC1)c1ccccc1 | 6.8%
Cc1ccc(S(=O)(=O)NN=C2CCC(C(C)(C)C)CC2)cc1[N+](=O)[O-] (stereo not drawn) | -8.37%
CC12CCC(C(=O)O)(c3nc4cc([N+](=O)[O-])ccc4nc31)C2(C)C (stereo not drawn) | -1.75%
O=C(NCc1cccnc1)C1CCN(C(=O)c2ccc(Cl)cc2Cl)CC1 | -10.8%
CSc1cccc(CN2CCC(n3nccc3NC(=O)C3CC3)CC2)c1 | -51.4%
CC(C)CNC(=O)C1Nc2ccccc2C2C=CCC12 (stereo not drawn) | -6.43%
Cl.O=C(c1cccs1)c1coc2ccc(O)c(CN(CCO)CCO)c12 | -41%
O=C1CN(C(=O)CSc2nc3ccccc3c(=O)n2CCCN2CCOCC2)c2ccccc2N1 | -19.7%
CCN1C(Nc2ccccc2)=NC[C@@H]1C | 15.2%
CCOc1ccccc1CNCCNC(=O)c1nonc1N.Cl | -13.5%
O=C(Nc1ccc2c(c1)OCO2)C1Cc2ccccc2CN1S(=O)(=O)c1cccs1 (stereo not drawn) | 4.05%
C[C@H](NC(=O)c1nc[nH]c1C(=O)N(C)Cc1ccccc1)C(=O)OC(C)(C)C | 5.67%
Cc1ccc(N2CC(C)Cn3c2nc2c3c(=O)[nH]c(=O)n2C)cc1C (stereo not drawn) | -10.9%
Cn1c(=O)[nH]c(=O)c2c1nc(N1CCCC1)n2CCCSc1nc2ccccc2o1 | -25.4%
CCNC(=O)NC(=O)CN(C)c1ccccc1 | 10.5%
COc1ccc(-c2cc(C)no2)cc1S(=O)(=O)NCCCN1CCCCCC1 | -17.4%
Cc1c(CCOC(=O)C23CC4(C)CC(C)(CC(C)(C4)C2)C3)sc[n+]1CC(=O)c1ccccc1.[Br-] | -19.5%
CCOc1cccc(CN(C)CC2CCCN(CCc3ccc(Cl)cc3)C2)c1O (stereo not drawn) | -69.7%
O=C1OC(CCl)CN1Cc1c(Cl)cccc1Cl (stereo not drawn) | -0.492%
Fc1cc(Br)ccc1NC(=S)NCCc1ccccc1 | -1.43%
